# Measurements: PubChem BioAssay (NCATS)
# Inconclusive results are not listed. Where a call stands in place of a potency, no number is given. Active and inactive are the calls of the source. Calls come from the whole dose curve; as a rule, active = well fitted inhibition curve with a large enough effect; inconclusive = small, poorly fitted or top-dose-only effect; inactive = flat fitted curve, though single readings scatter.
# Assays:
# Experiment in all cases: qHTS profiling for inhibitors of Plasmodium falciparum proliferation (AID 504749); note: nearly all actives have a fitted effect of over 60% in size
# Details in all cases: P. falciparum in erythrocytes, SYBR Green DNA, 72 h; series mostly up to 28.7 µM
# CP325 = test system: CP325
# How it was run: (§1)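 P. falciparum-infected erythrocytes (0.3% parasitemia, 2.5% hematocrit) incubated with compound 72 h at 37 C, 5% CO2. Parasite DNA detected by SYBR Green after lysis, overnight at room temperature; normalised to 0.29 uM artemisinin and DMSO.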
# CP329 = test system: CP329
# How it was run: as §1
# CP335 = test system: CP335
# How it was run: as §1
# DFO2036 = test system: DFO2036
# How it was run: as §1
# DIV14 = test system: DIV14
# How it was run: as §1
# DIV17 = test system: DIV17
# How it was run: as §1
# DIV30 = test system: DIV30
# How it was run: as §1
# Dd2 = test system: Dd2
# How it was run: as §1
# ECU = test system: ECU
# How it was run: as §1
# FAB9 = test system: FAB9
# How it was run: as §1
# GB4 = test system: GB4
# How it was run: as §1
# HB3 = test system: HB3
# How it was run: as §1
# ICS = test system: ICS
# How it was run: as §1
# JCK = test system: JCK
# How it was run: as §1
# P93_24 = test system: P93_24
# How it was run: as §1
# P94_40 = test system: P94_40
# How it was run: as §1
# PAD = test system: PAD
# How it was run: as §1
# PC15 = test system: PC15
# How it was run: as §1
# PC26 = test system: PC26
# How it was run: as §1
# N140 = test system: N140
# How it was run: as §1
# Potency is the fitted concentration of half-maximal effect.
Compound,outcome (CP325),outcome (CP329),Potency (CP335),Potency (DFO2036),Potency (DIV14),Potency (DIV17),outcome (DIV30),Potency (Dd2),Potency (ECU),Potency (FAB9),Potency (GB4),Potency (HB3),Potency (ICS),Potency (JCK),Potency (P93_24),Potency (P94_40),Potency (PAD),Potency (PC15),Potency (PC26),Potency (N140)
CC(C)CCOC(=O)c1ccc(N(C)C)cc1,inactive,inactive,inactive,inactive,inactive,inactive,inactive,inactive,inactive,inactive,inactive,inactive,inactive,inactive,inactive,inactive,inactive,inactive,inactive,–
O=C(O)Cn1c(C(=O)Nc2nc(-c3ccccc3Cl)cs2)cc2ccccc21,inactive,inactive,inactive,inactive,inactive,inactive,inactive,inactive,inactive,inactive,inactive,inactive,–,inactive,inactive,inactive,inactive,inactive,inactive,inactive
COc1ccc(C(=O)NCc2ccc(OCCN(C)C)cc2)cc1OC,inactive,inactive,inactive,inactive,inactive,–,inactive,inactive,inactive,inactive,inactive,inactive,inactive,inactive,inactive,inactive,inactive,inactive,inactive,inactive
CC(=O)Oc1cccc(O)c1,inactive,inactive,inactive,inactive,inactive,inactive,inactive,inactive,inactive,inactive,inactive,inactive,inactive,inactive,–,inactive,inactive,inactive,inactive,inactive
NC(=O)NS(=O)(=O)c1ccc(N)cc1,inactive,inactive,inactive,inactive,inactive,inactive,inactive,inactive,inactive,inactive,inactive,inactive,–,inactive,inactive,inactive,inactive,inactive,inactive,inactive
CC(=O)NS(=O)(=O)c1ccc(N)cc1,inactive,inactive,inactive,inactive,inactive,inactive,inactive,inactive,inactive,inactive,inactive,inactive,inactive,inactive,–,inactive,inactive,inactive,inactive,inactive
CCN(CC)CCOC(=O)C(c1ccccc1)c1ccccc1,inactive,inactive,inactive,inactive,inactive,inactive,inactive,–,inactive,inactive,–,inactive,–,inactive,inactive,inactive,inactive,inactive,inactive,inactive
Cc1c(NC(C)C)c(=O)n(-c2ccccc2)n1C,inactive,inactive,inactive,inactive,inactive,inactive,inactive,inactive,–,inactive,inactive,inactive,–,inactive,inactive,inactive,inactive,inactive,inactive,inactive
Cc1cc(NC(=O)C2=C(O)c3ccccc3S(=O)(=O)N2C)no1,inactive,inactive,inactive,inactive,inactive,–,inactive,inactive,inactive,inactive,inactive,inactive,inactive,inactive,inactive,inactive,inactive,inactive,inactive,inactive
Cn1c([N+](=O)[O-])cnc1COC(N)=O,inactive,inactive,inactive,inactive,inactive,–,inactive,inactive,inactive,inactive,inactive,inactive,inactive,inactive,inactive,inactive,inactive,inactive,inactive,inactive
Nc1ncnc2c1ncn2[C@@H]1O[C@H](COP(=O)(O)O)[C@@H](O)[C@H]1O,inactive,inactive,inactive,inactive,inactive,inactive,inactive,inactive,inactive,inactive,inactive,inactive,–,inactive,inactive,inactive,inactive,inactive,inactive,inactive
CC[N+](C)(CC)CCOC(=O)C1c2ccccc2Oc2ccccc21,inactive,inactive,inactive,inactive,–,inactive,inactive,inactive,inactive,inactive,inactive,inactive,inactive,inactive,inactive,inactive,inactive,inactive,inactive,inactive
Cc1ncc(CO)c(CN)c1O,inactive,inactive,inactive,inactive,inactive,inactive,inactive,inactive,inactive,inactive,inactive,inactive,inactive,inactive,–,inactive,–,inactive,inactive,inactive
NC(=O)CC[C@@H](N)C(=O)O,inactive,inactive,inactive,inactive,inactive,inactive,inactive,inactive,inactive,inactive,inactive,inactive,inactive,inactive,–,inactive,inactive,inactive,inactive,inactive
O=C(O)COC(=O)Cc1ccccc1Nc1c(Cl)cccc1Cl,inactive,inactive,inactive,inactive,inactive,inactive,inactive,inactive,inactive,inactive,inactive,inactive,inactive,inactive,–,inactive,inactive,inactive,inactive,inactive
COc1cc(O)cc(O)c1,inactive,inactive,inactive,inactive,inactive,–,inactive,inactive,inactive,inactive,inactive,inactive,inactive,inactive,inactive,inactive,inactive,inactive,inactive,inactive
CC(=O)Nc1ccc(OCCOCCOc2ccc(NC(C)=O)cc2)cc1,inactive,inactive,inactive,inactive,inactive,–,inactive,inactive,inactive,inactive,inactive,inactive,inactive,inactive,inactive,inactive,inactive,inactive,inactive,inactive
CC(O)CCCCn1c(=O)c2c(ncn2C)n(C)c1=O (stereo unspecified),inactive,inactive,inactive,inactive,inactive,inactive,inactive,inactive,inactive,inactive,inactive,inactive,inactive,inactive,inactive,inactive,inactive,inactive,inactive,inactive
CC(=O)N(CC(O)CO)c1c(I)c(C(=O)NCC(O)CO)c(I)c(C(=O)NCC(O)CO)c1I (stereo unspecified),inactive,inactive,–,inactive,–,–,inactive,inactive,–,inactive,–,10000 nM (active),7080 nM (active),inactive,–,inactive,–,–,–,–
CC[N+](CC)(CC(=O)Nc1c(C)cccc1C)Cc1ccccc1,inactive,inactive,inactive,inactive,–,–,inactive,inactive,inactive,inactive,inactive,inactive,inactive,inactive,inactive,inactive,inactive,inactive,inactive,inactive
Cc1cc(O)cc(C)c1Cl,inactive,inactive,–,–,–,–,–,–,–,inactive,–,–,3550 nM (active),–,–,–,–,–,12000 nM (active),–
O=C(O)CCC(=O)O,inactive,inactive,–,inactive,inactive,inactive,inactive,inactive,inactive,inactive,inactive,inactive,inactive,inactive,inactive,inactive,inactive,inactive,inactive,inactive
CCCCCCCCCCOc1cc2c(=O)c(C(=O)OCC)c[nH]c2cc1OCC,–,–,1.3 nM (active),1.4 nM (active),5.4 nM (active),6.7 nM (active),–,2.8 nM (active),2.8 nM (active),5 nM (active),2.1 nM (active),2 nM (active),3.2 nM (active),35.5 nM (active),3.2 nM (active),3.2 nM (active),3.5 nM (active),6.3 nM (active),–,2.2 nM (active)
CC(=O)OCC(COC(C)=O)OC(C)=O,inactive,inactive,–,inactive,inactive,inactive,inactive,inactive,inactive,inactive,inactive,inactive,inactive,inactive,inactive,inactive,inactive,inactive,inactive,inactive
